Test results reported in PubChem BioAssay (Tox21).
Values joined by “and” are separate entries in the source; they are usually repeats but may differ in a detail not shown here. Equal entries are not always repeated. Inconclusive results are not listed. Entries that show only a call come without a potency. Some structures have more than one record in an assay (separate samples or runs), and their calls can disagree. Active and inactive are the calls of the source. Unless noted, the call rests on the fitted dose curve; in most records, active means well fitted curve in the direction sought with a large enough effect in the repeat runs; inconclusive means weak or mixed curves; inactive means no such curve, though single readings can be large; an effect the other way counts as inactive or inconclusive.

What was measured:
[1] = qHTS assay to identify small molecule antagonists of the retinoid acid receptor (RAR) signaling pathway - cell viability counter screen (AID 1159551); conditions: C3RL4 cells viability, ATP luminescence (CellTiter-Glo), 6 h; series mostly up to 92.4 µM; further: nearly all actives have a fitted effect of over 35% in size
Summary of the method: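 Following overnight attachment, C3RL4 reporter cells received DMSO-dissolved compounds and then retinol (1 uM final). Six hours later at 37 C, ATP content was measured by CellTiter-Glo luminescence.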

[2] = qHTS assay to identify small molecule antagonists of the retinoic acid receptor (RAR) signaling pathway (AID 1159552; further: nearly all actives have a fitted effect of over 50% in size); conditions: C3RL4 RARE luciferase reporter, retinol-stimulated, 6 h; series mostly up to 92.4 µM
Summary of the method: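 Test chemicals and DMSO controls were pin-transferred onto C3RL4 cells a day after seeding; retinol (1 uM final) followed at once. Luminescent reporter output was quantified after 6 hr of co-incubation and 30 min with detection reagent.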

[3] = qHTS assay to identify small molecule agonists of the retinoic acid receptor (RAR) signaling pathway (AID 1159553); conditions: C3RL4 RARE luciferase reporter, agonist, 6 h; activation: at 73.3 µM (top of the series) unless noted; further: potency means the concentration at half of the fitted maximal effect
Summary of the method: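 Cell line C3RL4, RARE luciferase reporter. Treatment: compounds in DMSO, 6 hr, 37 C, 5% CO2, after overnight plating. Detection: luminescence, 30 min RT after reagent.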

[4] = biological target: Luciferin 4-monooxygenase (Photinus pyralis) (UniProt P08659); assay: qHTS assay to identify small molecule inhibitors of firefly luciferase (AID 1224835); further: nearly all actives have a fitted effect of over 25% in size; further: potency means the concentration at half of the fitted maximal effect; conditions: purified P. pyralis luciferase, luminescence inhibition; series mostly up to 115 µM
Chain of Luciferin 4-monooxygenase (Photinus pyralis) (P08659 whole entry, looked up): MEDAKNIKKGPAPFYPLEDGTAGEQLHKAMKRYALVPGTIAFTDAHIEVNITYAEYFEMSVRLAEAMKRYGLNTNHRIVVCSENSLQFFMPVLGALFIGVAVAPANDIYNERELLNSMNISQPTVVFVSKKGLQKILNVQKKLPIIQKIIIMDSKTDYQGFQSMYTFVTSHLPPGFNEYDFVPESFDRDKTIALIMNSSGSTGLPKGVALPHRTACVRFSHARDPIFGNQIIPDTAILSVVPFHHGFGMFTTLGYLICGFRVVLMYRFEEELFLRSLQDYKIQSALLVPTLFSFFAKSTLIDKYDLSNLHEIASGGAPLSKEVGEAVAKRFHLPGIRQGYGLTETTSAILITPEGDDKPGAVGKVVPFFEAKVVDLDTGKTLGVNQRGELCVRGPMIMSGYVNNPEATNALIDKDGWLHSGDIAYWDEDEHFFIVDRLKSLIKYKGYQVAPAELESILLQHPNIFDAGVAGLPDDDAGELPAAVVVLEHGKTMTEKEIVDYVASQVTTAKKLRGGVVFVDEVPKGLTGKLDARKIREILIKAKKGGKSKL
Summary of the method: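 Inhibition of purified Photinus luciferase is measured by luminescence. Substrate levels (D-luciferin, ATP) sit at their KM values. Each compound is tested in a concentration series.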

[5] = qHTS assay to identify small molecule agonists of the constitutive androstane receptor (CAR) signaling pathway - cell viability counter screen (AID 1224836); conditions: HepG2-CYP2B6-hCAR viability, CellTiter-Fluor, 23 h, PK11195 added to every well; series mostly up to 92.4 µM; further: nearly all actives have a fitted effect of over 45% in size
Summary of the method: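 23 h treatment, 37 C, 5% CO2. Cell line: HepG2 stably expressing hCAR with a CYP2B6-2.2kb construct. Co-treatment: PK11195, 0.75 uM final. Read-out: CellTiter-Fluor fluorescence intensity.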

[6] = qHTS assay to identify small molecule antagonists of the constitutive androstane receptor (CAR) signaling pathway - cell viability counter screen (AID 1224837); conditions: HepG2-CYP2B6-hCAR viability, CellTiter-Fluor, 23 h, co-treated with 50 nM CITCO; series mostly up to 92.4 µM; further: nearly all actives have a fitted effect of over 45% in size
Summary of the method: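 Fluorescence from CellTiter-Fluor served as the viability signal. Human hepatoma HepG2 cells stably bearing hCAR and CYP2B6-2.2kb received compound plus CITCO (50 nM final) for 23 hr.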

[7] = biological target: Nuclear receptor subfamily 1 group I member 3 (Homo sapiens) (UniProt Q14994); assay: qHTS assay to identify small molecule antagonists of the constitutive androstane receptor (CAR) signaling pathway (AID 1224838); conditions: HepG2-CYP2B6-hCAR luciferase, CITCO-stimulated, 24 h; series mostly up to 92.4 µM;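 further: HepG2 cells stably expressing hCAR with CYP2B6 luciferase reporter stimulated by CITCO; nearly all actives have a fitted effect of over 40% in size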; further: potency means the concentration at half of the fitted maximal effect
Chain of Nuclear receptor subfamily 1 group I member 3 (Homo sapiens) (Q14994 whole entry, looked up): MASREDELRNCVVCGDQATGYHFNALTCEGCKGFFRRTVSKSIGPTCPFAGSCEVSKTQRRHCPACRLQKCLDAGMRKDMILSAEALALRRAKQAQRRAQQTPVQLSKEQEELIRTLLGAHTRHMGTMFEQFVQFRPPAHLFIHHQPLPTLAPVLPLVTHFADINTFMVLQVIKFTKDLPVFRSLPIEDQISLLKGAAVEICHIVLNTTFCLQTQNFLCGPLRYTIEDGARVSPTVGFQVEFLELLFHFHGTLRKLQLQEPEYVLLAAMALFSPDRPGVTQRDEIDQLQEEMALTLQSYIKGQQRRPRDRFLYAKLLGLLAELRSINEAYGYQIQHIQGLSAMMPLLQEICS
Summary of the method: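 Quantitative HTS in double-stable HepG2-CYP2B6-hCAR cells. After 4 h plating, cells get compound (15 concentrations) and CITCO at 50 nM final, incubate 24 h at 37 C, then ONE-Glo luminescence is read.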

[8] = biological target: Nuclear receptor subfamily 1 group I member 3 (Homo sapiens) (UniProt Q14994); assay: qHTS assay to identify small molecule agonists of the constitutive androstane receptor (CAR) signaling pathway (AID 1224839); conditions: HepG2 hCAR CYP2B6-luciferase, agonist mode, 24 h; series mostly up to 92.4 µM; further: nearly all actives have a fitted effect of over 15% in size; further: potency means the concentration at half of the fitted maximal effect;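 on activation: HepG2 cells stably carrying human CAR and a CYP2B6 luciferase reporter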
Summary of the method: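 Compounds tested at 15 concentrations on HepG2 cells stably harbouring hCAR and CYP2B6-2.2kb reporter constructs, co-treated with PK11195 (0.75 uM final), 24 h at 37 C; luminescent reporter signal quantified.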

[9] = qHTS assay to identify small molecule antagonists of the estrogen related receptor signaling pathway with the pleiotropic PPARgamma coactivator (PGC) from Tox21 10K library - cell viability counter screen (AID 1224840; active means well fitted cell-killing curve with a large enough effect in the repeat runs, not every such curve was filed as active; further: nearly all actives have a fitted effect of over 40% in size; further: potency means the concentration at half of the fitted maximal effect); conditions: PGC/ERR reporter cells viability, CellTiter-Fluor, 17.5 h; series mostly up to 92.4 µM
Summary of the method: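 Compounds in DMSO, alongside positive and negative controls, were pinned onto PGC/ERR cells (2,000 per well). Exposure lasted 17.5 hours at 37 C, followed by a 30-minute CellTiter-Fluor incubation and fluorescence reading.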

[10] = qHTS assay to identify small molecule agonists of the RXR signaling pathway - cell viability counter screen (AID 1159529); conditions: RXR-alpha-bla HEK293T viability, CellTiter-Glo, 16 h; series mostly up to 76.8 µM; further: nearly all actives have a fitted effect of over 50% in size
Summary of the method: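 Compounds dissolved in DMSO were pinned onto HEK 293T cells carrying a beta-lactamase reporter under RXR-alpha control and incubated 16 hr. Cytotoxicity was then quantified by CellTiter-Glo luminescence.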

[11] = biological target: Thyrotropin receptor (Homo sapiens) (UniProt P16473); assay: qHTS assay to identify small molecule agonists of the thyroid stimulating hormone receptor (TSHR) signaling pathway (AID 1224843; calls by dose curve; further: nearly all actives have a fitted effect of over 45% in size); conditions: TSHR-HEK293 cells, cAMP HTRF, agonist mode, 30 min; series mostly up to 92.4 µM
Chain of Thyrotropin receptor (Homo sapiens) (P16473 whole entry, looked up): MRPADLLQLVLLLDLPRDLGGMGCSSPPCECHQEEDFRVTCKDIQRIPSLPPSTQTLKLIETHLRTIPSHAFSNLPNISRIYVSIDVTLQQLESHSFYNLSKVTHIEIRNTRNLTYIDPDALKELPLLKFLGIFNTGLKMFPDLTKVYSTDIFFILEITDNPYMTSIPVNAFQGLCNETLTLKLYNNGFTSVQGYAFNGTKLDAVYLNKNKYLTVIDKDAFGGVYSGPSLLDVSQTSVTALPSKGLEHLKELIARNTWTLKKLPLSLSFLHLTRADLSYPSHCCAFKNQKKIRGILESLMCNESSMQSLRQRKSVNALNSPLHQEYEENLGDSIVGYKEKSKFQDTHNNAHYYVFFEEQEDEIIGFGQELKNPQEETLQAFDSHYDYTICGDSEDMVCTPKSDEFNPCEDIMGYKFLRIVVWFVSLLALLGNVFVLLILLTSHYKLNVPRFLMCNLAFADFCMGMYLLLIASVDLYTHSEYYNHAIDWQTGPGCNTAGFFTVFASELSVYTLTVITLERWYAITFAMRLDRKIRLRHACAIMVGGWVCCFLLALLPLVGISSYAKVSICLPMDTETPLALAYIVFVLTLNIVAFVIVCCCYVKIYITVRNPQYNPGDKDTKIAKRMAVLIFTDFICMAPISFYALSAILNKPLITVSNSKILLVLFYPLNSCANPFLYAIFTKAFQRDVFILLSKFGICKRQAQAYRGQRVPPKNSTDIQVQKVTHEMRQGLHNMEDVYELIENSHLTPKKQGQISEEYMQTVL
Summary of the method: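 Screening of the Tox21 10K collection used HEK293 cells engineered with TSHR at 800 cells per well. After a 30-min room-temperature compound exposure, HTRF cAMP reagents were added and fluorescence recorded 1 h later.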

[12] = qHTS assay to identify small molecule antagonists of the estrogen related receptor (ERR) signaling pathway from Tox21 library - cell viability counter screen (AID 1224834); conditions: ERR reporter cells viability, CellTiter-Fluor, 17.5 h; series mostly up to 92.4 µM; further: nearly all actives have a fitted effect of over 30% in size; further: potency means the concentration at half of the fitted maximal effect
Summary of the method: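 Viability readout (CellTiter-Fluor fluorescence, 30 min at 37 C) multiplexed with the ERR assay; cells treated 17.5 h at 37 C with compounds delivered in DMSO.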

[13] = qHTS assay to identify small molecule antagonists of the estrogen related receptor (ERR) signaling pathway - cell viability counter screen (AID 1224818); conditions: ERR reporter cell line viability counter screen; series mostly up to 46.1 µM;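 further: viability measured after 17.5 h of compound exposure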
Summary of the method: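 Here, ERR cells are plated at 2,000 cells per well, allowed 6 h to attach, and treated with compounds in DMSO for 17.5 h at 37 C. CellTiter-Fluor is then added and fluorescence read after 30 min.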

[14] = qHTS assay to identify small molecule antagonists of the estrogen related receptor signaling pathway with the pleiotropic PPARgamma coactivator (PGC) cell viability counter screen (AID 1224822;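 further: viability read after 17.5 h compound exposure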); conditions: ERR/PGC reporter cell line viability counter screen; series mostly up to 46.1 µM
Summary of the method: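 qHTS format, DMSO compound stocks pin-transferred onto PGC/ERR cells 6 h after plating; 17.5 h exposure at 37 C, then CellTiter-Fluor fluorescence.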

| SMILES | Potency [1] | Potency [2] | Potency [3] | Potency [4] | Potency [5] | Potency [6] | Potency [7] | Potency [8] | Potency [9] | Potency [10] | Potency [11] | Potency [12] | outcome [13] | Potency [14] |
| --- | --- | --- | --- | --- | --- | --- | --- | --- | --- | --- | --- | --- | --- | --- |
| COc1ccc2cc3[n+](cc2c1OC)CCc1cc2c(cc1-3)OCO2 | inactive | inactive | inactive | inactive | inactive | inactive | inactive | inactive | inactive |  |  |  |  |  |
| CCCN(CCC)C(=O)SCC | inactive |  |  | inactive | inactive | inactive | inactive | inactive | inactive | inactive | inactive |  |  |  |
| CC(C)c1ccc(C(C)C)cc1 | inactive |  |  | inactive | inactive | inactive | inactive | inactive | inactive | inactive |  | inactive |  |  |
| COc1ccc(N)c(OC)c1 | inactive |  |  | inactive | inactive | inactive | inactive | inactive | inactive | inactive |  | inactive and 54.5 µM (active) |  |  |
| NC(=O)c1ncn([C@@H]2O[C@H](CO)[C@@H](O)[C@H]2O)n1 | inactive |  |  | inactive | inactive | inactive | 7.23 µM (active) | inactive | inactive | inactive |  | inactive | inactive | inactive |
| CC(O)CNCC(C)O (configuration not stated) | inactive |  |  | inactive | inactive | inactive | inactive | inactive | inactive | inactive |  | inactive |  |  |
| CC(=O)CC(=O)N(C)C | inactive |  |  | inactive | inactive | inactive |  |  | inactive | inactive | inactive |  |  |  |
| Cc1nnc(NS(=O)(=O)c2ccc(N)cc2)s1 | inactive |  |  | inactive | inactive | inactive |  |  | inactive | inactive | inactive | inactive |  |  |
| Clc1cccc(Cl)c1NC1=NCCN1 | inactive |  |  |  | inactive | inactive | inactive | inactive | inactive | inactive | inactive | inactive | inactive | inactive |
| O=C1O[C@H]([C@H](O)CO)C(O)=C1O | inactive |  |  | inactive | inactive | inactive | inactive | inactive | inactive | inactive |  | inactive |  |  |
| O=C(NCC1CCCCN1)c1cc(OCC(F)(F)F)ccc1OCC(F)(F)F (configuration not stated) | inactive |  |  |  | inactive | inactive | inactive |  | inactive | inactive |  | inactive |  |  |
| CCCCCCCC(=O)O | inactive |  |  | inactive | inactive | inactive | inactive | inactive | inactive | inactive |  | inactive |  |  |
| Cc1ccccc1Cl | inactive |  |  | inactive | inactive | inactive | inactive | inactive | inactive | inactive |  | inactive |  |  |
| OCc1ccc(Cl)cc1Cl | inactive | inactive |  | inactive | inactive | inactive | inactive | inactive | inactive | inactive |  |  |  |  |
| NC(N)=S | inactive |  |  | inactive | inactive | inactive | inactive | inactive | inactive | inactive |  |  |  |  |
| Cc1ccccc1C=O | inactive |  |  | inactive | inactive | inactive | inactive | inactive | inactive | inactive |  |  |  |  |
| Cc1ncc(CO)c(CO)c1O | inactive |  |  | inactive | inactive | inactive |  |  | inactive | inactive |  | inactive |  |  |
| CC[N+](CC)(CC(=O)Nc1c(C)cccc1C)Cc1ccccc1 | inactive |  |  | inactive | inactive | inactive |  |  | inactive | inactive | inactive | inactive |  |  |
| CCc1cccc(O)c1 | inactive |  |  | inactive | inactive | inactive | inactive | inactive | inactive | inactive | inactive | inactive |  |  |
| O=c1c(O)c(-c2ccc(O)c(O)c2)oc2cc(O)cc(O)c12 | inactive |  | 61.2 µM (active) | 35.9 µM (active) [middle of 4 runs] | inactive |  | inactive | 54.5 µM (active) and inactive | inactive and 24.3 µM (active) | inactive | inactive | 43.6 µM (active) and 27.3 µM (active) and inactive |  | inactive |
